ALDH1A1 block: ALDH1A1 (human) enzyme inhibition | Potency, µM (series often up to 75.3 µM), most hits filed as inhibitors | actives 7.3% (n = 220,000) | Purified ALDH1A1, NADH fluorescence, propionaldehyde substrate
Target sequence (P00352 whole entry, looked up): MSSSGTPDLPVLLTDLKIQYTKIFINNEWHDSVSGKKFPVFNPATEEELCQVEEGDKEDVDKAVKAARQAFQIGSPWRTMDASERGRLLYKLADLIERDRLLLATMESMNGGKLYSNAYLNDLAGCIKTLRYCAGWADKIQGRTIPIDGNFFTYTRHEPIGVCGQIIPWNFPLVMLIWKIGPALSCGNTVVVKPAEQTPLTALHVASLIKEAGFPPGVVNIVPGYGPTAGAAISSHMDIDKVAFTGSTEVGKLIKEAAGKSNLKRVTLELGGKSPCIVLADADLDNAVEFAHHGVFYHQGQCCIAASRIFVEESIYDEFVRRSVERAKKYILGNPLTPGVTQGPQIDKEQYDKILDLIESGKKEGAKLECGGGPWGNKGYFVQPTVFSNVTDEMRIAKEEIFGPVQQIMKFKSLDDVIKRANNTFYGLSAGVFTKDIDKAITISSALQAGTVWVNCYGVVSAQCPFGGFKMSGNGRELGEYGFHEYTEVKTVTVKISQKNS
HPGD block: blocks human HPGD enzyme activity. P15428. purified HPGD, NADH fluorescence kinetic, PGE2 substrate. Potency, µM, hits mostly inhibitors. actives 4.3% (n = 150,000)
Target sequence (P15428 whole entry, looked up): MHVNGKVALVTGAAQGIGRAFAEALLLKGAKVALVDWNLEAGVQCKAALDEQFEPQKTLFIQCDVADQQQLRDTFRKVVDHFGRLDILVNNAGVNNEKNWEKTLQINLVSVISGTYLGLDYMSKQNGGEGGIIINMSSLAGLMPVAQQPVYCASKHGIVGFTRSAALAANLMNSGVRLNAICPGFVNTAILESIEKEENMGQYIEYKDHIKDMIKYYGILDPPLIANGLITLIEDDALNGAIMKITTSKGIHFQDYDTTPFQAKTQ
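20 nM HPGD preincubated 15 min at room temperature with compound in 50 mM Tris-HCl pH 8, 0.01% Tween 20. Started with 1 mM NAD+ and 30 uM prostaglandin E2; NADH fluorescence (360/450 nm) read 5 times over 30-s intervals, last minus first.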
KinaseGlo FLuc: blocks Kinase-Glo luciferase, a counter-screen artifact. Kinase-Glo luciferase, ATP luminescence, 8 min. Potency, µM (highest dose often 38.3 µM), actives largely listed as inhibitors. actives 0.28% (n = 200,000); active = well fitted curve in the direction sought with a large enough effect; inconclusive = small, poorly fitted or top-dose-only effect, or another doubt; inactive = no such curve, though single readings can be large; an effect the other way counts as inactive or inconclusive; note: nearly all actives have a fitted effect of over 60% in size
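Kinase-Glo luciferase light output from ATP and luciferin was measured with 10 uM ATP, within the enzyme's linear range. Buffer: 50 mM imidazole pH 7.2, 50 mM KCl, 7 mM MgCl2, 0.01% Tween 20, 0.05% BSA; luminescence read after 8 min at ambient temperature.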
LMNA splice mod: modulators of lamin A splicing; Potency, µM (top dose mostly 46.1 µM), hits mostly inhibitors; actives 0.01% (n = 200,000); HeLa LMNA splicing GFP/RFP minigene ratio, 48 h; AID 1487; active = well fitted inhibition curve with a large enough effect in the signal ratio, with a control signal flat, not every such curve was filed as active; inconclusive = small, poorly fitted or top-dose-only effect, or effect the other way, or a change in a side signal; the % refers to the signal ratio
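Read-out is the ratio of GFP to DsRed2 object intensity, acquired by 488 nm laser-scanning cytometry on HeLa lamin A-EGFP minigene reporter cells. Compound incubation 48 hrs at 37 °C in Opti-MEM with 2% FBS; DMSO 0.5% final.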
IMPase Li cell: membrane-permeable IMPase blocker, potentiated with lithium; Potency, µM (highest dose often 59.4 µM), hits mostly inhibitors; actives 0.35% (n = 210,000); CHO-M1 cells, IP1 TR-FRET (IP-One), carbachol + lithium; AID 1457; active = well fitted curve in the direction sought with a large enough effect; inconclusive = small, poorly fitted or top-dose-only effect, or another doubt; inactive = no such curve, though single readings can be large; an effect the other way counts as inactive or inconclusive;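 note: IP1 builds up when IMPase is blocked and the TR-FRET signal falls; nearly all actives have a fitted effect of over 50% in size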
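CHO cells stably expressing M1 receptor (2000/well, cultured 16–30 h) treated 30 min at 37C with compound plus low lithium. Cytosolic IP1 by TR-FRET (665/620 ratio and 620 channel) after 10 min lysis; AC50 by Hill fit.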
Of the large screens only hits and unclear results are named; the others gave an inactive call. In the library only some 9% were active in any assay of this set; here they are far more common. Unless noted, calls come from the whole dose curve; as a rule, active = well fitted inhibition curve with a large enough effect (not every such curve was filed as active); inconclusive = small, poorly fitted or top-dose-only effect, or another doubt; inactive = no such curve, though single readings can be large or run the other way.

CC(C)(C)OC(=O)NCCCCCc1nnc(SCC(=O)Nc2cccc(Cl)c2)o1	ALDH1A1 block inconclusive, HPGD block 14.1µM, LMNA splice mod inconclusive
CCOC(=O)/C=C1\NC(=O)C(C)S1 (stereo not drawn)	none
COCCn1nnnc1CN(CCc1ccccc1)Cc1cc2ccc(C)cc2[nH]c1=O	ALDH1A1 block 4.5µM
CCN(CC)S(=O)(=O)c1ccc(C(=O)NCc2cccs2)cc1	none
Cc1ccc(NC(=O)Cn2cc(S(=O)(=O)N3CCCC3)c(S(=O)(=O)N3CCCC3)c2)cc1F	none (no result: ALDH1A1 block, HPGD block, KinaseGlo FLuc, IMPase Li cell)
Cc1cc2c(cc1S(=O)(=O)N1CCC(C(N)=O)CC1)OCC(=O)N2	none (no result: ALDH1A1 block, HPGD block, KinaseGlo FLuc, IMPase Li cell)
Cn1cccc1C(=O)N1CCC2(CCCN(Cc3ccccc3)C2)CC1	none (no result: LMNA splice mod)
CCOC(=O)c1[nH]ncc1CN1CCCC(C(=O)c2ccc(SC)cc2)C1 (stereo not drawn)	ALDH1A1 block 35µM, IMPase Li cell inconclusive (no result: HPGD block, LMNA splice mod)
Cc1cc(C)nc(SCc2cc(=O)c(OC(=O)c3ccc(Cl)c([N+](=O)[O-])c3)co2)n1	HPGD block 11µM
CCC(C)[C@H](NC(=O)NCc1ccco1)C(=O)OC (stereo partly drawn)	ALDH1A1 block 13µM (no result: HPGD block, KinaseGlo FLuc, LMNA splice mod, IMPase Li cell)
COc1ccc(OCC(=O)NNC(=O)C(=O)Nc2ccc(C)cc2)cc1	none
COc1ccccc1C1C=C(c2ccc(C)cc2)Nc2nnnn21 (stereo not drawn)	ALDH1A1 block 14µM, LMNA splice mod inconclusive
CCc1nc(N2CCCCC2C)c2oc3ccccc3c2n1 (stereo not drawn)	ALDH1A1 block inconclusive
Cc1ccc(OCC(=O)NC2CCCC2)c(C)c1	HPGD block 28µM, LMNA splice mod inconclusive
C=CCc1c(C)nc2c(C)cccc2c1SC(=N)N	none (no result: HPGD block, KinaseGlo FLuc, LMNA splice mod, IMPase Li cell)
Cc1cc(C)c2c(=O)c(C#N)coc2c1	ALDH1A1 block 10µM (no result: HPGD block, KinaseGlo FLuc, LMNA splice mod, IMPase Li cell)
COc1ccc2c(c1)N(CC[C@H]1CCCCN1C)c1ccccc1S2	none (no result: LMNA splice mod)
COC(=O)CNC(=O)[C@@]1(C)C=C[C@@H](Cc2ccccc2)N1C(C)=O	ALDH1A1 block 22µM, HPGD block 10µM (no result: LMNA splice mod)
O=C(c1ccc(NS(=O)(=O)c2cccs2)cc1)N1CCCCC1	ALDH1A1 block inconclusive, HPGD block 11µM, LMNA splice mod inconclusive
CCC[C@@H]1C[C@@]1(CCC)[C@@H](NP(=O)(c1ccccc1)c1ccccc1)c1ccc(C(=O)OC)cc1	LMNA splice mod inconclusive
Cc1ccc(S(=O)(=O)N2CCC(NC(=O)c3cccc(C)c3)CC2)cc1	none (no result: HPGD block)
CNC(=O)C1CCC(Cn2c(=O)c3sccc3n(CC(=O)Nc3ccc(C)cc3C)c2=O)CC1 (stereo not drawn)	none (no result: ALDH1A1 block, HPGD block, KinaseGlo FLuc, IMPase Li cell)
O=C(CSc1nnc(-c2cccs2)n1CC1CCCO1)N1CCCC1 (stereo not drawn)	none (no result: HPGD block, LMNA splice mod)
O=C(c1ccco1)N1CCN(c2nc(C(F)(F)F)nc3c2nnn3Cc2ccccc2)CC1	ALDH1A1 block 14µM, HPGD block inconclusive, LMNA splice mod inconclusive
COC(=O)[C@@]1(Cc2ccc(OC)cc2)[C@H]2c3cc(C(=O)N4CCCC4)n(CCF)c3C[C@H]2CN1C(=O)c1ccccc1	none (no result: LMNA splice mod)
CC(C)(C)C(=O)[C@H](C(c1ccccc1)N1CCOCC1)N1CCOCC1 (stereo partly drawn)	none (no result: LMNA splice mod)
CCc1ccccc1N1CN(Cc2cccnc2)CNC1=S	none (no result: HPGD block, KinaseGlo FLuc, LMNA splice mod, IMPase Li cell)
O=C1c2ccccc2C(=O)N1CCCCN(C(=O)c1ccco1)c1ccc(Cl)cc1	ALDH1A1 block 7.9µM
CN(C)CCC[C@@]1(c2ccc(F)cc2)OCc2cc(C#N)ccc21	LMNA splice mod inconclusive
O=C(c1cc(-c2ccncc2)nc2ccc(Br)cc12)N1CCN(c2ccccn2)CC1	none
CN1Cc2cc(C(=O)c3cc(Cl)cc(CSc4ncccn4)c3O)cnc2NC1=O	ALDH1A1 block 28µM, HPGD block 14µM, LMNA splice mod inconclusive, IMPase Li cell inconclusive
CCCN1C(=O)/C(=C/c2cc(C)n(C)c2C)SC1=Nc1ccc(OCC)cc1	ALDH1A1 block 3.2µM
CC(=O)Nc1ccc(S(=O)(=O)NC2(C(F)(F)F)C(=O)Nc3c2c(=O)n(C)c(=O)n3C)cc1 (stereo not drawn)	ALDH1A1 block inconclusive, HPGD block 20µM
O=C1NN(c2ccc(Cl)c(Cl)c2)C(=O)/C1=C/c1cccc(OC(=O)c2cccs2)c1	ALDH1A1 block inconclusive, HPGD block 10µM
Cc1ccccc1-n1c(-c2csc3ccccc23)n[nH]c1=S	ALDH1A1 block 22.4µM, HPGD block 15.8µM
COc1ccccc1CN1CC2(CCN(C(=O)c3cccc(F)c3)CC2)C1	ALDH1A1 block inconclusive (no result: LMNA splice mod)
CCOc1ccccc1NC=C1C(=O)OC2(CCCCC2)OC1=O	ALDH1A1 block 0.71µM
COc1ccc(C(=O)CC(Nc2ccc([N+](=O)[O-])cc2)c2ccc(Cl)cc2)cc1 (stereo not drawn)	LMNA splice mod inconclusive
CCCC[C@@H]1C[C@H]1C(NC(=O)c1ccco1)c1ccccc1 (stereo partly drawn)	ALDH1A1 block 25.1µM (no result: LMNA splice mod)
O=C(CSc1ncccn1)N1CCN(Cc2ccccc2)CC1	ALDH1A1 block 28.2µM
Cc1cc(C(c2nnnn2Cc2ccccc2)N2CCOCC2)c(C)n1-c1ccc2c(c1)OCO2 (stereo not drawn)	ALDH1A1 block 13µM
O=C(Cc1ccc(Cl)cc1)NCc1ccccc1Cl	none (no result: HPGD block)
COc1ccc(C)cc1NS(=O)(=O)c1cccc2nonc12	ALDH1A1 block 14.1µM
O=C(N/N=C1\C2CN3CCN(C2)CC1(c1ccccc1)C3)Nc1ccccc1	LMNA splice mod inconclusive (no result: HPGD block)
O=C(CNC(=O)c1ccco1)OCc1c(F)cccc1Cl	none
COc1cc(OC)c(S(=O)(=O)N2CCCCC2)cc1S(=O)(=O)N1CCCCC1	ALDH1A1 block 3.55µM
O=C(c1ccc(C#CC2(O)CCCCC2)cc1)N1CCN(C(c2ccccc2)c2ccccc2)CC1	ALDH1A1 block 25.1µM, LMNA splice mod inconclusive
CCCCCC(=O)NNC(=S)NC(=O)c1ccc([N+](=O)[O-])cc1	ALDH1A1 block 6.3µM, LMNA splice mod inconclusive (no result: HPGD block)
CC(=O)C1CCC2C3CC(C)C4=CC(=O)CC[C@@]4(C)C3C(O)C[C@@]12C (stereo partly drawn)	none (no result: LMNA splice mod)
CCOC(=O)CSC1=C(C#N)C(c2ccc(OC)cc2)C2=C(CC(C)(C)CC2=O)N1 (stereo not drawn)	ALDH1A1 block inconclusive, HPGD block inconclusive, LMNA splice mod inconclusive, IMPase Li cell 10µM
COc1ccccc1NS(=O)(=O)c1cc(NC(=O)c2sccc2C)ccc1N1CCCC1	ALDH1A1 block 10µM (no result: HPGD block)
O=C(c1cccc(F)c1)N1CCCN(C(=O)c2cccc(F)c2)CC1	none
COc1cc(C(=O)NC(c2ccccc2)c2ccccc2)cc(Cl)c1OC	ALDH1A1 block 2µM
O=S(=O)(c1ccc(F)cc1)c1nc(-c2ccccc2F)oc1N1CCCCC1	ALDH1A1 block 5.01µM
CN(C)C(=O)[C@]1(C)C[C@H]1[C@H](NC(=O)CNC(=O)[C@@H]1CCCN1C(=O)[C@]1(C)C[C@H]1[C@H](NC(=O)OCc1ccccc1)c1ccccc1)c1ccccc1	ALDH1A1 block inconclusive (no result: LMNA splice mod)
O=C(CN(c1ccccc1F)S(=O)(=O)c1ccccc1)N1CCCCCC1	ALDH1A1 block 28µM
CC(=O)Nc1ccc(C(=O)OCC(=O)N(Cc2ccccc2)C(C)(C)C)cc1	none
